Screens deposited in PubChem by National Center for Advancing Translational Sciences (NCATS).
Tau FP inhib: blocks human tau fibril formation measured by polarization. P10636. K18 P301L tau heparin fibrillization, Alexa594 FP, 6 h. Potency, µM (doses to about 57.7 µM), most hits filed as inhibitors. 280,000 compounds, 0.39% hits. AID 1468; also: nearly all actives have a fitted effect of over 55% in size
Target sequence (P10636 561-689 P618L limits assumed): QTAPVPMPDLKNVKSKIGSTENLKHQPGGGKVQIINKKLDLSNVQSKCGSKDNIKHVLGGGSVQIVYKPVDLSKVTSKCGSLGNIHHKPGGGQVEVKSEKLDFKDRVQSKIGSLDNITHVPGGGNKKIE
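K18 P301L tau (15 uM unlabeled/0.24 uM Alexa 594-labeled, final) + compound + heparin 20 uM final; 100 mM NaOAc pH 7; 6 hr 37 C; ThT 30 uM final added, 1 hr RT; FP ex 555/em 632 nm.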
NPSR antagonist: antagonists of human neuropeptide S receptor cAMP signaling | 220,000 compounds, 1% hits | CHO-NPSR cells, cAMP TR-FRET, antagonist mode | Potency, µM (top dose mostly 38.3 µM), actives largely listed as inhibitors | AID 1461 | Q6W5P4; also: nearly all actives have a fitted effect of over 50% in size
PNC inhibitor: perinucleolar compartment assembly inhibition; PC3M PTB-GFP, PNC prevalence imaging, 16 h; hits give low values; activity change (PNC), negative = inhibition, % at 10 µM; 140,000 compounds, 3.1% hits; AID 2417;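 active = readout at or below -70, meaning at least 70% loss of cells showing the perinucleolar compartment, a nuclear body marking cancer cells; inconclusive = readout between -30 and a set limit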
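PC3M cells stably expressing PTB-GFP, 750–1000 cells/well, treated 16 h at 37 °C with compound (23 nl of library stock), in duplicate. After paraformaldehyde fixation and Hoechst stain, imaged at 20x; PNC prevalence scored by image analysis.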
KDM4E inh: JMJD2E (human) inhibition | B2RXH2 | 230,000 compounds, 1.6% hits | JMJD2E catalytic domain, FDH-coupled NADH fluorescence (FDH is formaldehyde dehydrogenase) | AID 2147 | Potency, µM (titrated, usually from 57.1 µM), actives largely listed as inhibitors; active = well fitted inhibition curve with a large enough effect, not every such curve was filed as active; inconclusive = small, poorly fitted or top-dose-only effect, or another doubt; inactive = no such curve, though single readings can be large or run the other way; also: nearly all actives have a fitted effect of over 50% in size
Target sequence (B2RXH2 1-337 limits assumed): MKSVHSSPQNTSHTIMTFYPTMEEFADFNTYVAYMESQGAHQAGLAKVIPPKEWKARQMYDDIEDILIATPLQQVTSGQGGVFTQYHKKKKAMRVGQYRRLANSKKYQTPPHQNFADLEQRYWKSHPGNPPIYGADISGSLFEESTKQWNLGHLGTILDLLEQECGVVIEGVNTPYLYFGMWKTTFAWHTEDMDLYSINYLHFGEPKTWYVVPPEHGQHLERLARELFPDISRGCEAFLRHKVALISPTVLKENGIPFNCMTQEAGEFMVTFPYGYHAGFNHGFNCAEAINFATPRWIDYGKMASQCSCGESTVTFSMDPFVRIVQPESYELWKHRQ
Tau fluor counter: counter-screen for tau fibril formation inhibitors | tau K18 P301L Alexa594 fluorescence, heparin fibrillization | Potency, µM (series often up to 57.7 µM) | 280,000 compounds, 0.93% hits | AID 1463; also: nearly all actives have a fitted effect of over 55% in size
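Human K18 P301L tau (15 uM unlabeled plus 0.24 uM Alexa 594-labeled, final) in 100 mM sodium acetate pH 7 was mixed with compound and 20 uM heparin and incubated 6 hr at 37 C.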
Tau fibril ThT: blocks human tau fibril formation measured by thioflavin T. Potency, µM (series often up to 57.4 µM), most hits filed as inhibitors. 270,000 compounds, 2.1% hits. P10636. recombinant tau K18 P301L (four-repeat tau fragment), heparin-induced fibrillization, ThT fluorescence; also: nearly all actives have a fitted effect of over 55% in size
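Tau K18 P301L fragment (15 uM unlabeled plus 0.24 uM Alexa 594-labeled) in 100 mM sodium acetate pH 7 with compound, fibrillization induced by 20 uM heparin for 6 hr at 37 C. Thioflavin T (30 uM) added, fluorescence read after 1 hr (ex 450, em 510 nm).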
Each line names hits and unclear results; the compound was inactive in the other large screens; [ ] = remark or other dose. Only some compounds are listed: those with a hit (about 5.1% of all), similar ones and a draw of the others. Unless noted, calls follow the shape of the dose curve; as a rule, active = well fitted curve in the direction sought with a large enough effect; inconclusive = small, poorly fitted or top-dose-only effect, or another doubt; inactive = no such curve, though single readings can be large; an effect the other way counts as inactive or inconclusive.

CCc1nnc(NS(=O)(=O)c2ccc(NC(=S)NC(=O)/C=C/c3ccc(F)cc3)cc2)s1	NPSR antagonist 10µM, PNC inhibitor inconclusive, Tau fibril ThT inconclusive
Cc1[nH]c2ccccc2c1/C=N/Nc1nc(Nc2ccccc2)nc(N2CCOCC2)n1	Tau FP inhib inconclusive, NPSR antagonist inconclusive, Tau fluor counter 22µM[quencher], Tau fibril ThT inconclusive
O=C(Nc1nc(-c2ccco2)c(-c2ccco2)s1)C1CC(=O)N(c2ccc3c(c2)OCCO3)C1 (centres undefined)	Tau FP inhib inconclusive, KDM4E inh inconclusive, Tau fluor counter inconclusive, Tau fibril ThT 14µM
Cc1ccc(OCc2nc(-c3ccc(C(=O)NCCc4ccc(Cl)cc4)cc3)oc2C)cc1	none (no result: NPSR antagonist, PNC inhibitor, KDM4E inh)
CCOc1cc(/C=N/NC(=O)c2cc(C)[nH]n2)ccc1OC(=O)c1ccc([N+](=O)[O-])cc1	Tau fluor counter inconclusive, Tau fibril ThT inconclusive
Cc1[nH]c2ccccc2c1/C=N/Nc1ccccn1	KDM4E inh 25µM, Tau fluor counter 16µM[quencher], Tau fibril ThT 10µM (no result: PNC inhibitor)
O=[N+]([O-])c1cc(Cl)cc(/C=N\Nc2ccccn2)c1O	Tau fluor counter 18µM[quencher], Tau fibril ThT 8.9µM
Cc1nnc(N/N=C/c2ccco2)n1N	Tau FP inhib inconclusive, KDM4E inh 28µM, Tau fibril ThT inconclusive (no result: PNC inhibitor)
Nc1nc2n(n1)C(c1ccc(Cl)cc1)CC(c1ccc(F)cc1)N2 (centres undefined)	PNC inhibitor -119
C[C@H](NC(=O)OC(C)(C)C)c1nnc(SCc2c(F)cccc2Cl)o1	none (no result: NPSR antagonist, PNC inhibitor, KDM4E inh)
CC(C)c1ccc(NC(=S)NCCc2c[nH]c3ccccc23)cc1	Tau fluor counter 11µM[quencher], Tau fibril ThT inconclusive
COc1ccc(NCc2ccc([N+](=O)[O-])s2)cc1	KDM4E inh inconclusive, Tau fibril ThT inconclusive
CCOc1ccc(NC(=O)CCc2c(C)nc3cc(-c4ccc(Cl)cc4)nn3c2C)cc1	Tau fibril ThT inconclusive (no result: NPSR antagonist, PNC inhibitor, KDM4E inh)
Cc1cccc(C(=O)NC(=S)N2CCc3ccccc3C2)c1	PNC inhibitor -82
CC(C)(C)OC(=O)N[C@@H](Cc1ccccc1)c1nnc(S(=O)(=O)Cc2cccc(F)c2)o1	NPSR antagonist inconclusive, PNC inhibitor -106.9
O=[N+]([O-])c1cccc(N/N=C/c2cccc(O)c2O)c1	KDM4E inh 14µM, Tau fluor counter 16µM[quencher], Tau fibril ThT 7.9µM (no result: PNC inhibitor)
O=C(N/N=C/c1cc(Cl)cc([N+](=O)[O-])c1O)c1cc(-c2ccccn2)nc2ccccc12	KDM4E inh 22µM, Tau fluor counter inconclusive, Tau fibril ThT 8.9µM (no result: PNC inhibitor)
COc1cc(OC)c(N2CC34C=CC(O3)C(C(=O)O)C4C2=O)cc1Cl (centres undefined)	PNC inhibitor -92
COc1cccc(C2CC(c3c(Cl)cccc3Cl)n3nc(N)nc3N2)c1 (centres undefined)	PNC inhibitor inconclusive, Tau fibril ThT inconclusive
COc1ccccc1N1CCN(C(=O)c2cnn(-c3ccc(F)cc3F)c2C2CCNCC2)CC1	none (no result: NPSR antagonist, PNC inhibitor, KDM4E inh)
COc1cccc(Nc2nc3ccc(C(=O)c4ccccc4)cc3n3c(C)nnc23)c1	none (no result: NPSR antagonist, PNC inhibitor, KDM4E inh)
CC1CCN(c2nc(Cl)nc(Nc3ccc([N+](=O)[O-])cc3)n2)CC1	Tau FP inhib inconclusive, Tau fluor counter 8.9µM[quencher], Tau fibril ThT inconclusive
O=C1/C(=C/c2ccccc2O)SC(=S)N1Cc1cccnc1	Tau fibril ThT inconclusive
CCCOC(=O)Nc1cccc(C(C)=O)c1	PNC inhibitor -100
Nc1c(C(=O)O)cnc2c(-c3ccc(Cl)cc3)cnn12	KDM4E inh inconclusive, Tau fibril ThT inconclusive (no result: PNC inhibitor)
CNC(=S)N=Nc1c(O)[nH]c2ccccc12	Tau fibril ThT inconclusive
CCOC(=O)c1c(C)oc2nc(C)nc(NCCc3ccc(OCC)c(OCC)c3)c12	Tau fibril ThT inconclusive (no result: NPSR antagonist, PNC inhibitor, KDM4E inh)
COC(=O)c1ccc2nc(NC(=O)C(C)C)sc2c1	none (no result: PNC inhibitor)
